Experimental data: PubChem BioAssay (EPA / NIEHS)
Active and inactive are the calls of the source. Rule for the calls: active = hit-call score of the fitted dose curve at least 0.9, where 1 is the maximum; inactive = score below 0.9.

Assay: CCTE_Shafer_MEA_dev_correlation_coefficient_mean: CCTE's Neural Network Formation Assay for Mean Correlation Coefficient, Shafer Lab (AID 2284093);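 for AC50: well mean pairwise spike train correlation integrated as AUC over recording days 5 to 12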
Description: CCTE_Shafer_MEA_dev assay is conducted using Axion Biosystems 48 well microelectrode array (MEA) plates and Maestro recording system. Each well of the MEA plate contains a grid of 16 microelectrodes embedded in the culture surface. Electrically active cells, such as neurons, can be cultured over the electrodes, and electrical activity in these cells can be recorded extracellularly. The spontaneous firing of neurons is captured from each electrode on a microsecond timescale providing both temporally and spatially precise data. […] The CCTE_Shafer_MEA_dev assay uses primary cultures of rat cortical neurons. Recordings are made on days post-plating 5, 7, 9 and 12. As these cultures mature over time, neural networks develop functional activity and form cohesive networks in which electrical activity can be highly coordinated. CCTE_Shafer_MEA_dev_correlation_coefficient_mean is 1 of 19 assay components of the CCTE_Shafer_MEA_dev assay. It measures the correlation coefficent of spikes (action potential firings) between every pair of electrodes in a well during a recording in a microelectrode array (MEA) using Axion Biosystems Maestro 768 channel amplifier with the AxIS adaptive spike detector. The pairwise correlations are averaged across active electrodes to report a well-mean value. To collapse across multiple recordings made on days post-plating 5, 7, 9 and 12, the trapezoidal area-under-the-curve of the component is calculated.Data from the assay component CCTE_Shafer_MEA_dev_correlation_coefficient_mean was analyzed into 1 assay endpoint. This assay endpoint, CCTE_Shafer_MEA_dev_correlation_coefficient_mean, was analyzed in the negative analysis fitting direction relative to DMSO as the negative control and baseline of activity. Using a type of functional reporter, gain or loss-of-signal activity can be used to understand electrical activity.
On the day prior to culture, each well was coated thoroughly with 150 uL of 0.05% polyethyleneimine (PEI, Sigma Cat P3143) in 50 mM HEPES (Sigma Cat H7523) at a pH of 8. The plate was incubated at 37C for one hour. PEI was rinsed out with 500 uL of sterile water three times. Plates were stored at 4C until the day of culture. This culture was plated at a seeding density of 1.5 x 10^5 cells/well on a 48-well MEA plate, prepared as described above. Cells were administered via a 25 uL media/laminin ([…]; Sigma Cat L2020-1MG) drop directly onto the microelectrode array, as adding the cells with the laminin results in better attachment than pre-coating with laminin. After 2 hours, an additional 475 uL of cortical media was added and the cells returned to the incubator. Exposure starts at day 0 of plating and is continued over twelve days of network development until the experiment is terminated. Cells are fed with fresh medium on DIV 5 and 9, following the recordings on those days. The entire volume of media in the well is exchanged and any vehicle or compound treatment is renewed. Complete details are found in OP-NHEERL/ISTD/SBB/TJS/2015-03-r0 (available on request, email shafer.tim@epa.gov). Measurement of the electrical activity is non-invasive, and recordings can be made from the same plate over multiple different days of the culture. In cortical neurons, this allows for the measurement of extracellular action potentials over the period during which networks form in the MEA plate.

outcome, inactive:
Cn1c(=O)c2c(ncn2C)n(C)c1=O, COc1ccc(-n2nc(C(F)F)cc2-c2ccc(S(C)=O)cc2)cc1 (stereo not given), CNCc1ccc(NC(=O)c2c[nH]c3c2C(=O)CCC3)cc1, CC[C@H]1OC(=O)[C@H](C)[C@@H](O[C@H]2C[C@@](C)(OC)[C@@H](O)[C@H](C)O2)[C@H](C)[C@@H](O[C@@H]2O[C@H](C)C[C@H](N(C)C)[C@H]2O)[C@](C)(O)C[C@@H](C)C(=O)[C@H](C)[C@@H](O)[C@]1(C)O, NC(=O)NO, O=C1CCC(N2C(=O)c3ccccc3C2=O)C(=O)N1 (stereo not given), Nc1nc2ncc(CNc3ccc(C(=O)N[C@@H](CCC(=O)O)C(=O)O)cc3)nc2c(=O)[nH]1, O=P(OC(CCl)CCl)(OC(CCl)CCl)OC(CCl)CCl

AC50, active:
CC[C@H](C)C(=O)O[C@H]1C[C@@H](C)C=C2C=C[C@H](C)[C@H](CC[C@@H]3C[C@@H](O)CC(=O)O3)[C@H]21 16.9 nM, CCC(C)(C)C(=O)O[C@H]1C[C@@H](C)C=C2C=C[C@H](C)[C@H](CC[C@@H]3C[C@@H](O)CC(=O)O3)[C@H]21 1510 nM
